GSH fluor – compound fluorescence on glutathione beads, profiling panel, artefact control, biophysical, 488/530 nm, flow cytometry. fluorescence (KMESF) at 10 µM. GSH beads flow cytometry, compound fluorescence 488/530 nm; hits give high values. actives 0.25% (n = 190,000). AID 1776, 2009; in the data active = fluorescence above about 89;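 note: glutathione beads carrying GST-tagged Bcl family fusion proteins plus one bare bead set; values are compound well signal with DMSO vehicle wells as background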
RGS16-Gao HTS – modulators of RGS16 binding to Galphao, primary screen, biochemical, human proteins, multiplexed bead flow cytometry. Regulator of G-protein signaling 16 (Homo sapiens) + Guanine nucleotide-binding protein …. bead-based flow cytometry RGS16-Galphao binding, fluorescence; actives lie on both sides. binding response (% of control), % at 10 µM. actives 0.38% (n = 220,000). AID 1441, 2008; call rule not given here;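 note: Galphao activated by GDP with aluminum fluoride before binding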
Target sequence (O15492 whole entry, looked up): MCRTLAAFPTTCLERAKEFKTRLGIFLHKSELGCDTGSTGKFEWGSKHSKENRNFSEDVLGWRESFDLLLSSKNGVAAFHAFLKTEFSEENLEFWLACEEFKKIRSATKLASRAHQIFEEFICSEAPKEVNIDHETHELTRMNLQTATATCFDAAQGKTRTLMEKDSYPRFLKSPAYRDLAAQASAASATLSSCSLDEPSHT
Target sequence (P09471 whole entry, looked up): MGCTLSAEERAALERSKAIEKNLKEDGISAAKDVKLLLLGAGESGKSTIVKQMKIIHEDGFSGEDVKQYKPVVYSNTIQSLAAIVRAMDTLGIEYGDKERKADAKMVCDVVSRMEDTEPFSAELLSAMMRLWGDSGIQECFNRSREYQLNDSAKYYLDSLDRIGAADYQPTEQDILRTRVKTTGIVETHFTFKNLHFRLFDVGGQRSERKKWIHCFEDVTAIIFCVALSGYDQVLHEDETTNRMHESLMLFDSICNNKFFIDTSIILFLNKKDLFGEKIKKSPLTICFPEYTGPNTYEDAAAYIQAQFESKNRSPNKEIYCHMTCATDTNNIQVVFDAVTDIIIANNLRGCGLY
RGS8-Gao reg – RGS8-Galphao binding modulators, primary screen, biochemical, multiplexed bead flow cytometry; Guanine nucleotide-binding protein G(o) subunit alpha (Homo sapiens), P09471; actives lie on both sides; response (percent of control binding), % at 10 µM; actives 0.34% (n = 220,000); in the data active = response below about 60% or above about 140%; inactive = in between;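 note: Galphao activated as the GDP aluminium fluoride complex binding bead-coupled RGS8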
RGS4-Gao reg – modulators of RGS4 binding to Galphao, primary screen, biochemical, multiplexed bead flow cytometry | Guanine nucleotide-binding protein G(o) subunit alpha (Homo sapiens), P09471 | actives lie on both sides | binding response (% of control), % at 10 µM | AID 1415, 2008 | actives 0.33% (n = 220,000); in the data active = binding response below about 49% or above about 150%; inactive = in between;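 note: fluorescent Galphao activated with aluminum fluoride binding bead-coupled RGS4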
Avidin fluor – green autofluorescence of compounds with avidin beads – biophysical, 488/530 nm, flow cytometry, artefact control, profiling panel; compound fluorescence 488/530 nm; hits give high values; fluorescence (KMESF) at 10 µM; actives 0.38% (n = 220,000); AID 1775, 2009; in the data active = fluorescence above about 47
RGS7-Gao – RGS7-Galphao binding modulators, primary screen, biochemical, multiplexed bead flow cytometry; binding response (% of control), % at 10 µM; actives lie on both sides; actives 0.35% (n = 220,000); Guanine nucleotide-binding protein G(o) subunit alpha (Homo sapiens), P09471; in the data active = binding response below about 49% or above about 150%; inconclusive = no clear call, values can overlap the other calls; inactive = in between;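 note: fluorescent Galphao held in activated GDP-AlF4 state binding bead-coupled RGS7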
The depositor's hits bear a star; ? = inconclusive; . = no result given. Compounds with a hit are over-represented: about 1.2% of the library has one in this group of screens.

SMILES	GSH fluor	RGS16-Gao HTS	RGS8-Gao reg	RGS4-Gao reg	Avidin fluor	RGS7-Gao
CC(=O)Nc1ccc(N2CCN(C(=O)c3cccs3)CC2)cc1	22	78	95	104	99*	132
CC(=O)N(c1ccccc1C)C1CCCC1	6	105	102	101	2	100
CCCC(=O)Nc1ccc(C(=O)NCc2ccccc2Cl)cc1	137*	87	100	99	4	95
COC(=O)C1=C(C)OC(N)=C(C#N)C1c1ccsc1 (centres undefined)	89*	117	106	117	8	110
COc1cc(/C=C2\C(=O)N(c3ccc(NC(C)=O)cc3)N=C2c2ccccc2)ccc1O	15	104	93	133	131*	?
O=C(CSc1nnc(-c2ccncc2)o1)N1CCc2ccccc2C1	12	110	105	102	47*	110
CC12CCC(C(=O)Nc3cccc(Cl)c3)(C(Br)C1=O)C2(C)C (centres undefined)	9	115	105	107	16	109
O=C1CCCc2ccccc2N1Cc1ccc(Cl)cc1Cl	20	95	100	99	68*	113
Cc1nnc(-c2cnn(C)c2N)n1Cc1ccccc1F	270*	108	103	104	6	97
Cc1onc(-c2c(Cl)cccc2Cl)c1C(=O)Nc1nc(C(C)(C)C)cs1	.	103	100	106	8	?
CC1CC(=O)C(C2c3ccccc3CCN2C(=O)CCl)C(=O)C1 (centres undefined)	10	100	100	99	13	106
Cc1ccc(NC(=O)CCCSc2ccccc2)cc1S(=O)(=O)N1CCOCC1	10	113	101	110	101*	149
N=C1C(c2nc3ccccc3s2)=C(O)CN1CCCO	16	101	103	99	34	100
C=CCN1C(=O)S/C(=C\c2ccc3c(c2)n(C)c(=O)n3C)C1=O	10	52	87	97	1	97
O=c1c2ccccc2c2ccccc2c(=O)n1CC1CCCO1 (centres undefined)	252*	194	127	121	4	121
COc1cc(SC)ccc1C(=O)N(Cc1ccccc1)c1ccccn1	.	93	92	107	51*	?
O=C(Nc1ccc(S(=O)(=O)N2CCOCC2)cc1)c1ccc(Cl)cc1	.	99	98	98	20	?
CCN(CC)C(=O)CCSc1nnc(-c2ccco2)o1	57	107	104	105	26	104
CCOc1ccc2nc(SCC(=O)c3ccccc3)sc2c1	263*	97	100	99	9	102
O=C(NCc1ccc(Cl)cc1)c1ccc(N2CCCC2=O)cc1	9	57	82	93	14	92
NS(=O)(=O)c1ccc(-c2ccc(/C=C3\C(=O)Nc4cc(Cl)ccc43)o2)cc1	4	95	100	91	10	91
COc1ccc(Cl)cc1NC(=S)N(CCN1CCOCC1)C1CCN(C(C)=O)CC1	7	90	98	101	6	105
O=C(Nc1ccccc1O)c1nc(Cl)ccc1Cl	11	112	105	101	24	101
COc1ccc(C2C(C(=O)NC(C)C)c3ccccc3C(=O)N2C)cc1OC (centres undefined)	48	86	97	110	54*	118
Cc1cc(Sc2nc(NC(C)C)nc(NC(C)C)n2)nc(Cl)n1	9	111	110	102	34	110
SMILES	GSH fluor	RGS16-Gao HTS	RGS8-Gao reg	RGS4-Gao reg	Avidin fluor	RGS7-Gao
N#C/C(=C\c1ccc(N2CCCCC2)o1)C(N)=O	18	101	104	104	11	103
CCCCCC(=O)N/N=C(\C)c1ccc(NC(=O)c2ccco2)cc1	38	113	107	112	17	110
CCN(C(=O)CSc1nnnn1-c1ccccc1)C1CCS(=O)(=O)C1 (centres undefined)	18	113	101	102	10	104
C=CCn1c(SCC(=O)NC2CCCCC2)nnc1C1CCCCC1	12	102	102	108	60*	118
O=C(O[C@@H]1Cc2c(O)cc(O)cc2O[C@@H]1c1cc(O)c(O)c(O)c1)c1cc(O)c(O)c(O)c1	67	56	56*	48*	2	32*
O=C(Nc1ccc(Cl)cc1Cl)NC1CCN(S(=O)(=O)c2ccc(F)cc2)CC1	.	99	99	98	9	?
CCOC(=O)c1nn(-c2ccccc2)c(=O)cc1SC(C)CC (centres undefined)	32	103	101	110	100*	144
CC(C)=NNC1=NC(C)(C)Cc2ccccc21	.	102	103	93	5	?
Cc1cc(C(=O)NCC(=O)OC(C(=O)Nc2cc(C(F)(F)F)ccc2Cl)c2ccccc2)ccc1[N+](=O)[O-] (centres undefined)	257*	104	101	101	7	102
CC1S/C(=N/N=C/c2ccco2)N(Cc2ccc(F)cc2)C1=O (centres undefined)	.	100	98	100	5	?
COc1cc(/C=C(/C(=O)c2cccs2)c2nc3ccccc3[nH]2)cc(OC)c1O	19	106	104	105	7	101
Cc1cc(C)cc(N(CC(=O)NCc2ccco2)C(=O)CCC(=O)Nc2ccccn2)c1	24	102	100	100	33	101
O=C1CCCC/C1=C\Nc1ccc(S(=O)(=O)Nc2cnc3ccccc3n2)cc1	.	99	101	102	6	?
COC(C(=O)Nc1ccc(S(=O)(=O)Nc2c(C)cccc2C)cc1)c1ccccc1 (centres undefined)	14	106	100	102	14	102
O=C(c1ccc(CN2CCOCC2)cc1)N1CCC(Cc2ccccc2)CC1	23	107	102	114	91*	135
CNC(=O)CC12CC3CC(CC(C3)C1)C2	261*	108	103	98	6	100
Cc1cc(C(=O)NCC(=O)OCC(=O)NCCc2ccccc2)ccc1[N+](=O)[O-]	11	97	100	96	9	97
CCn1nc(C)c(CNC(=O)Nc2ccc3c(c2)OCO3)c1C	15	99	104	99	12	92
CCC1(CC)C(=O)N(C)C(=O)NC1=Nc1ccccc1	273*	100	99	104	9	103
O=C(CSc1nnnn1C1CCCC1)Nc1ccc(F)cc1	37	108	107	109	89*	129

Source: PubChem
